High-throughput results from PubChem.
DAX1 inh-1 = NR0B1 (DAX1) inhibition | HEK293 Gal4-DAX1 luciferase reporter, luminescence | inhibition, % at 6.75 µM | 0.99% of 340,000 active | AID 504766;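 active = inhibition above the mean over all tested compounds plus 3 SD, cut at about 4.2% in these data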;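 note: inhibition shows as a rise in luminescence from relieved DAX1 repression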
Target sequence (P51843 207-470 limits assumed): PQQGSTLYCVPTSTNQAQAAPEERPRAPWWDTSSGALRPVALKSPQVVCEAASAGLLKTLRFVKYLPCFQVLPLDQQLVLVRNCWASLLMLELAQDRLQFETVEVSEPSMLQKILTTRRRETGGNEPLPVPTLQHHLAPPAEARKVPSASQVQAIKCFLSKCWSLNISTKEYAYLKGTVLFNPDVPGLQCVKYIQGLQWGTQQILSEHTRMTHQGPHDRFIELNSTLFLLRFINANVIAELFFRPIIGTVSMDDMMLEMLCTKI
FXN GAA850 act = increases GAA850 frataxin promoter reporter activity; HEK293 lucGAA850 FXN promoter luciferase reporter, 24 h; percent of 10 µM SAHA response; activation, % at 6 µM; 0.56% of 360,000 active; AID 540364;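 active = activation above the average of all compounds screened plus 3 SD, cutoff fixed separately per campaign, cut at about 7.5% in these data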
ssDAF12 agonist = S. stercoralis DAF-12 activation, primary screen. HEK293 ssDAF-12/GRIP1 lit1-tk-luc reporter, luminescence; % of 3 µM dafachronic acid response. activation, % at 6.8 µM. 1% of 370,000 active. AID 652126;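 active = activation above the mean over all tested compounds plus 3 SD, cut at about 0.9% in these data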
hcDAF-12 act = H. contortus DAF-12 activation, primary screen; 1.4% of 370,000 active; HEK293 hcDAF-12 lit1-tk-luc reporter, luminescence; 0% DMSO, 100% Δ7-dafachronic acid; activation, % at 6.8 µM;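 active = activation above the mean of all tested compounds plus 3 SD, cut at about 5.5% in these data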
DAX1 inh-2 = inhibitors of DAX1 repression of SF-1 activated StAR promoter. HEK293T StAR-luciferase reporter, SF-1/DAX-1 repression relief. inhibition, % at 6.8 µM. 1.1% of 370,000 active;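 active = inhibition above the mean over all tested compounds plus 3 SD, cut at about 3.6% in these data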;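 note: higher inhibition means more luminescence from relief of DAX-1 repression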
hgDAF12 agonist = activates the H. glycines DAF-12 receptor ligand-binding domain; activation, % at 6.8 µM; AID 687014; 1.8% of 370,000 active; HEK293 GAL4-hgDAF12 UAS-luciferase reporter, agonist luminescence; normalized to butyrate control;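 active = activation above a cutoff set at the mean of all screened compounds plus 3 SD, cut at about 10% in these data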
DAX1 inh confirm = confirmation of human DAX1 (NR0B1) inhibitors | shares compounds with DAX1 inh-2 | HEK293T StAR-promoter luciferase reporter, SF-1/DAX-1 repression | inhibition, % at 6.8 µM | 87% of 2,400 active;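 active = inhibition above the average of every tested compound plus 3 SD, cut at about 3.8% in these data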;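 note: active compounds raise luminescence by relieving repression of the StAR reporter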
Target sequence (P51843 whole entry, looked up): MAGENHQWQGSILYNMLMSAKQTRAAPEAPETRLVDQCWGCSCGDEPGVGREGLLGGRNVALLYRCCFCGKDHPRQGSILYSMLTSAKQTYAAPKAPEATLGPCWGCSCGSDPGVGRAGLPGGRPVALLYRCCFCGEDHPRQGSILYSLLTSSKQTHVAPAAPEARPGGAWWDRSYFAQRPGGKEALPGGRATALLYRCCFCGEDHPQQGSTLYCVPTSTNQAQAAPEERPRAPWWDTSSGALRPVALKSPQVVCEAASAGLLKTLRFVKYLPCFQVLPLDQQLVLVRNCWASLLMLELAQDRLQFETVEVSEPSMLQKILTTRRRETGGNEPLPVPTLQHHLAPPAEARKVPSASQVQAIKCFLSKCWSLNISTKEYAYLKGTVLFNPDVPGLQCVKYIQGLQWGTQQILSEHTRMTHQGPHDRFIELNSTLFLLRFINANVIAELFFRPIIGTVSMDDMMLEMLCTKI
SF1 AF2mut Luc = nonselective inhibitor or artifact in SF-1 mutant DAX1 counter-screen; shares compounds with DAX1 inh-2; HEK293 StAR-luciferase, SF-1 AF2 mutant, luminescence; inhibition, % at 6.8 µM; 78% of 2,400 active; AID 652136;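 active = inhibition above the mean of all tested compounds plus 3 SD, cut at about 3% in these data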
Numbers stand for hits. Sampled rows, rich in hits. Any-hit rate of the full collection: about 4.5%.

How did Cc1sc2nc(COC(=O)CNC(=O)c3cc(F)ccc3F)[nH]c(=O)c2c1C do in these assays?
ssDAF12 agonist: inactive; hcDAF-12 act: inactive; DAX1 inh-2: inactive; hgDAF12 agonist: inactive

Results for Cn1nccc1C(=O)Nc1ccc2c(c1)OCO2 ?
DAX1 inh-1: inactive; FXN GAA850 act: inactive; ssDAF12 agonist: inactive; hcDAF-12 act: inactive; DAX1 inh-2: 4.7; hgDAF12 agonist: inactive; DAX1 inh confirm: 5.8; SF1 AF2mut Luc: 3.9

What do the screens show for `CCN1CCN(S(=O)(=O)c2ccc(Cl)c(C(=O)NCCc3ccccc3)c2)CC1`?
DAX1 inh-1: inactive; FXN GAA850 act: inactive; ssDAF12 agonist: inactive; hcDAF-12 act: inactive; DAX1 inh-2: 5.6; hgDAF12 agonist: inactive; DAX1 inh confirm: inactive; SF1 AF2mut Luc: inactive

How did CCC[C@@H](/C=C/C(=O)OC(C)(C)C)Sc1ccc(N)cc1 do in these assays?
ssDAF12 agonist: inactive; hcDAF-12 act: inactive; DAX1 inh-2: inactive; hgDAF12 agonist: inactive

Results for COc1ccc(-c2cc3c(o2)CCCC3OCCN2CCOCC2)cc1 (configuration not stated) ?
ssDAF12 agonist: inactive; hcDAF-12 act: inactive; DAX1 inh-2: 4.7; hgDAF12 agonist: inactive; DAX1 inh confirm: 5.7; SF1 AF2mut Luc: 3.0

Results for CC(=O)O[C@H]1C=C[C@@H](C#Cc2ccc(C(C)(C)C)cc2)O[C@@H]1COC(=O)Nc1ccccc1 ?
ssDAF12 agonist: inactive; hcDAF-12 act: inactive; DAX1 inh-2: inactive; hgDAF12 agonist: inactive

How did Nc1[nH]c(C(=O)c2ccccc2)c(-c2ccccn2)c1C(=O)c1c[nH]c2ccc(Br)cc12 do in these assays?
ssDAF12 agonist: inactive; hcDAF-12 act: inactive; hgDAF12 agonist: inactive

Results for Cc1cc(NC(=O)c2cccc(COc3ccc(Br)cc3)c2)no1 ?
DAX1 inh-1: inactive; FXN GAA850 act: inactive; ssDAF12 agonist: inactive; hcDAF-12 act: inactive; DAX1 inh-2: 4.5; hgDAF12 agonist: 11.5; DAX1 inh confirm: 4.0; SF1 AF2mut Luc: 4.6

Results for O=C(CSc1nnc(-c2ccccn2)n1-c1ccc(Cl)cc1)Nc1ccc(S(=O)(=O)Nc2nccs2)cc1 ?
ssDAF12 agonist: inactive; hcDAF-12 act: inactive; DAX1 inh-2: inactive; hgDAF12 agonist: inactive

Results for COc1ccc(/C(N)=N/OC(=O)C2CCCCC2)cc1 ?
DAX1 inh-1: inactive; FXN GAA850 act: inactive; ssDAF12 agonist: inactive; hcDAF-12 act: inactive; DAX1 inh-2: 5.9; hgDAF12 agonist: inactive; DAX1 inh confirm: 8.9; SF1 AF2mut Luc: 5.8

Results for O=C1CC(c2ccccc2)CC2=C1C1(CCCC1)N=C(Nc1nc3ccccc3o1)N2 (configuration not stated) ?
FXN GAA850 act: inactive; ssDAF12 agonist: inactive; hcDAF-12 act: inactive; DAX1 inh-2: 4.5; hgDAF12 agonist: inactive; DAX1 inh confirm: inactive; SF1 AF2mut Luc: inactive

Results for Cc1ccc(CN2CCCCC(NC(=O)Cc3cccs3)C2=O)cc1 (configuration not stated) ?
ssDAF12 agonist: inactive; hcDAF-12 act: inactive; DAX1 inh-2: inactive; hgDAF12 agonist: inactive

What do the screens show for `COc1cc2nn(-c3ccccc3N)nc2cc1OC`?
DAX1 inh-1: inactive; FXN GAA850 act: inactive; ssDAF12 agonist: inactive; hcDAF-12 act: inactive; DAX1 inh-2: 4.7; hgDAF12 agonist: 10.9; DAX1 inh confirm: 6.7; SF1 AF2mut Luc: 4.8

What do the screens show for `CN(C)CC(=O)N[C@H]1C[C@@H]2O[C@@H](CO)CC[C@@H]2O[C@@H]1CCc1ccc(C2=CCCCC2)cc1`?
ssDAF12 agonist: inactive; hcDAF-12 act: inactive; DAX1 inh-2: inactive; hgDAF12 agonist: inactive

How did O=C(CSc1nnc(NC(=O)c2ccccc2F)s1)NCc1ccc(F)cc1 do in these assays?
DAX1 inh-1: inactive; FXN GAA850 act: inactive; ssDAF12 agonist: inactive; hcDAF-12 act: inactive; DAX1 inh-2: 6.8; hgDAF12 agonist: inactive; DAX1 inh confirm: 9.2; SF1 AF2mut Luc: 3.7

What do the screens show for `COc1ccc(-c2ccc(-c3nnn(CC(C)=O)n3)cc2)cc1`?
DAX1 inh-1: inactive; FXN GAA850 act: inactive; ssDAF12 agonist: inactive; hcDAF-12 act: inactive; DAX1 inh-2: inactive; hgDAF12 agonist: inactive

What do the screens show for `CC(=O)c1cccc(NC(=O)/C=C/c2ccc([N+](=O)[O-])s2)c1`?
DAX1 inh-1: inactive; FXN GAA850 act: inactive; ssDAF12 agonist: inactive; hcDAF-12 act: inactive; DAX1 inh-2: inactive; hgDAF12 agonist: inactive

How did COC(=O)[C@]1(C#N)CC(=O)N(Cc2ccc(Cl)cc2)[C@@H]1c1ccc(OC)cc1 do in these assays?
ssDAF12 agonist: inactive; hcDAF-12 act: inactive; DAX1 inh-2: inactive; hgDAF12 agonist: inactive

How did COc1ccc(OC)c(-c2nnc(SCC(=O)N3CCOCC3)o2)c1 do in these assays?
DAX1 inh-1: inactive; FXN GAA850 act: inactive; ssDAF12 agonist: inactive; hcDAF-12 act: inactive; DAX1 inh-2: inactive; hgDAF12 agonist: inactive

What do the screens show for `Cc1ccccc1S(=O)(=O)/N=C(/Nc1nc2ccccc2s1)c1ccccc1`?
DAX1 inh-1: inactive; FXN GAA850 act: inactive; ssDAF12 agonist: inactive; hcDAF-12 act: inactive; DAX1 inh-2: 5.5; hgDAF12 agonist: 11.2; DAX1 inh confirm: 3.8; SF1 AF2mut Luc: 4.1

How did COc1ccc(CN(C(=O)c2cccs2)c2ccccc2)cc1 do in these assays?
DAX1 inh-1: inactive; FXN GAA850 act: inactive; ssDAF12 agonist: inactive; hcDAF-12 act: inactive; DAX1 inh-2: inactive; hgDAF12 agonist: inactive

How did O=C(NCc1ccccn1)c1cccc(S(=O)(=O)N2CCCCC2)c1 do in these assays?
DAX1 inh-1: inactive; FXN GAA850 act: inactive; ssDAF12 agonist: inactive; hcDAF-12 act: inactive; DAX1 inh-2: 4.7; hgDAF12 agonist: inactive; DAX1 inh confirm: inactive; SF1 AF2mut Luc: inactive

Results for S=C(Nc1nc2c(s1)CCCC2)NC1CC1 ?
DAX1 inh-1: inactive; FXN GAA850 act: inactive; ssDAF12 agonist: inactive; hcDAF-12 act: inactive; DAX1 inh-2: 5.3; hgDAF12 agonist: inactive; DAX1 inh confirm: 6.4; SF1 AF2mut Luc: 4.3

How did COC(=O)[C@@H](C)NC(=O)C(Cc1ccc2c(c1)OCO2)NC(C)=O (some centres not stated) do in these assays?
ssDAF12 agonist: inactive; hcDAF-12 act: inactive; DAX1 inh-2: inactive; hgDAF12 agonist: inactive

What do the screens show for `CCc1cccc2c(C(=O)CN3C(=O)N(C)C4(CCCCC4)C3=O)c[nH]c12`?
DAX1 inh-1: inactive; FXN GAA850 act: inactive; ssDAF12 agonist: inactive; hcDAF-12 act: inactive; DAX1 inh-2: 7.9; hgDAF12 agonist: inactive; DAX1 inh confirm: 10.5; SF1 AF2mut Luc: inactive

How did O=C(Nc1ccc(C(=O)N2CCCCC2)cc1)C1=CSCCO1 do in these assays?
DAX1 inh-1: inactive; FXN GAA850 act: inactive; ssDAF12 agonist: inactive; hcDAF-12 act: inactive; DAX1 inh-2: 6.2; hgDAF12 agonist: inactive; DAX1 inh confirm: 4.7; SF1 AF2mut Luc: inactive
